Sm TGR block: blocks Schistosoma mansoni thioredoxin glutathione reductase; Q962Y6; AID 485364; Potency, µM (top dose mostly 114 µM), inactives show top-dose activity change, negative = inhibition, usual class: inhibitors; 3% of 360,000 active; purified TGR, DTNB reduction, TNB absorbance 405 nm; also: potency is read from the fitted curve at half-maximal effect; nearly all actives have a fitted effect of over 60% in size
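First, TGR (20 nM dispensed) and NADPH were mixed with compound. Second, a 15 min room-temperature incubation followed. Third, further NADPH and then DTNB were added to start the reaction. Finally, TNB absorbance was monitored kinetically.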
Pf growth 96h: inhibits malaria parasite growth, 96 h; P. falciparum luciferase reporter growth, 96 h; Potency, µM (top dose mostly 28.7 µM), for the others: at the highest dose activity change, negative = inhibition, usual class: inhibitors; 6.9% of 320,000 active; also: potency is read from the fitted curve at half-maximal effect
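Compounds incubated with erythrocytes infected by luciferase-expressing P. falciparum (2% hematocrit, 0.05% parasitemia final) for 96 hours, 37 C in 5% CO2. Growth inhibition scored as decreased luciferase luminescence.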
HCMV inh: blocks human cytomegalovirus replication; HFF cells, HCMV-luciferase reporter, 72 h; active compounds read low; activity change, negative = inhibition, % at 57.5 µM; 4.5% of 410,000 active; AID 1259415; in the data active = activity change below about -60%; inconclusive = no clear call, values can overlap the other calls; inactive = above about -39%
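Inhibition of viral replication was scored as loss of reporter luminescence in HFFs infected with HCMV-luciferase (MOI 1 PFU/cell) for 72 h; compounds tested at 2 doses, normalized to buffer and Salinomycin controls.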
FBPA Giardia inh: blocks Giardia fructose-bisphosphate aldolase activity; A8B2U2; purified Giardia FBPA; 0.71% of 290,000 active; Potency, µM (series often up to 59.6 µM), for inactives: at the highest dose activity, negative = inhibition, usual class: inhibitors; also: potency is read from the fitted curve at half-maximal effect; nearly all actives have a fitted effect of over 55% in size
Target sequence (A8B2U2 whole entry, looked up): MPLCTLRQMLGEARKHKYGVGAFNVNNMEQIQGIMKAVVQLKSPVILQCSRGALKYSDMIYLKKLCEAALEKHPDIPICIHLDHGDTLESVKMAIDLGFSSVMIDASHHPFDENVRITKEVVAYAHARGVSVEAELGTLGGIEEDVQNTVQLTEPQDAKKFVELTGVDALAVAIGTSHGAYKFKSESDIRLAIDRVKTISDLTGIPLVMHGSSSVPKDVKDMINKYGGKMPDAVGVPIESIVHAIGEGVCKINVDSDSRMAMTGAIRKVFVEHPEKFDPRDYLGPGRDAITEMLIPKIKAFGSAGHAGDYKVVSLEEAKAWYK
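40 nM FBPA preincubated 10 min at RT with compound (up to 57.5 uM final), then substrate plus GAPDH/TPI/NAD/arsenate coupling and diaphorase/resazurin added. Fluorescence read after 20 min at RT, 525/598 nm.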
Pf growth 48h: P. falciparum growth inhibition at 48 hours (one generation); P. falciparum luciferase growth in erythrocytes, 48 h; Potency, µM (highest dose often 28.7 µM), for inactives: at the top dose activity change, negative = inhibition, usual class: inhibitors; 5.9% of 310,000 active; AID 504832; also: potency is read from the fitted curve at half-maximal effect
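A one-generation exposure of luciferase-tagged malaria parasites in RPMI 1640/Albumax erythrocyte culture, 37 C and 5% CO2. Inhibition is inferred from decreased luminescence after adding detection reagent.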
* hit, by the source's call; ? = inconclusive; · = not tested or not shown. Sampled rows, rich in hits. Any-hit rate of the full collection: about 14%. Unless noted, calls follow the shape of the dose curve; as a rule, active = well fitted curve in the direction sought with a large enough effect; inconclusive = small, poorly fitted or top-dose-only effect, or another doubt; inactive = no such curve, though single readings can be large; an effect the other way counts as inactive or inconclusive. % is scaled to controls: 0 for no effect and ±100 for the full control effect.

SMILES	Sm TGR block	Pf growth 96h	HCMV inh	FBPA Giardia inh	Pf growth 48h
O=C(NCc1ccco1)C(c1cccs1)N(Cc1ccccc1)C(=O)Cn1nnc2ccccc21 (centres undefined)	-16.0%	?	-62.4*	9.6%	?
O=C(NCC(O)c1nc2ccccc2[nH]1)c1cc2ccccc2[nH]1 (centres undefined)	·	·	51.1	·	·
CCc1ccc(C2=NN(S(C)(=O)=O)C(c3cccs3)C2)cc1 (centres undefined)	-22.9%	0.294µM*	42.2	4.9%	·
CN(/N=C/c1ccc(O)cc1O)c1nc(-c2ccccc2)cc(-c2ccccc2)n1	5.8%	5.22µM*	-61.9*	4.4%	9.28µM*
CCOC(=O)c1c(NC(=O)CSc2nc3cc(Cl)ccc3c(=O)n2Cc2ccco2)sc(C(=O)N(C)C)c1C	-13.0%	4.15µM*	-68.0*	1.5%	5.86µM*
CC1CN(C(=O)/C=C/c2cccc([N+](=O)[O-])c2)CC(C)O1 (centres undefined)	·	·	32.7	·	·
C[C@@H]1C=C[C@](Cc2ccccc2)(C(=O)NCCCNc2ncc(C(F)(F)F)cc2Cl)N1C(=O)c1ccccc1	·	·	·	-7.4%	·
CCCCCCn1c(SCC(=O)NC2CCS(=O)(=O)C2)nc2ccccc2c1=O (centres undefined)	·	·	52.4	·	·
COc1cc(C(=O)OCCN2CCOCC2)cc(OC)c1OC	1.9%	-24.1%	48.3	-0.5%	-2.1%
COc1ccc(C(C)NCCC(c2ccc(OC(C)C)cc2)c2ccccc2OC)cc1 (centres undefined)	6.8%	?	-97.3*	10.1%	?
COCCNc1oc(-c2cccs2)nc1S(=O)(=O)c1ccc(C)cc1	-2.4%	?	-30.2	-11.7%	?
O=C(Nc1ccc(Br)cc1)N1CCCCC1	-0.2%	15.3%	-6.1	-4.2%	47.0%
CCOC(=O)c1c(NC(=O)CSc2nnc(-c3ccccc3)n2CC)sc(C(C)=O)c1C	-15.2%	?	19.4	1.2%	?
CCN(CC)S(=O)(=O)c1ccc(N2CCOCC2)c(NC(=O)CCC2CCCCC2)c1	-11.2%	?	-12.8	6.2%	8.28µM*
c1ccc(-n2cc(CN3CCC(N4CCOCC4)CC3)c(-c3ccc4c(c3)OCO4)n2)cc1	4.6%	?	?	0.7%	?
C[C@@H]1CCCCO[C@H](CN(C)C(=O)C2CCCCC2)[C@@H](C)CN([C@H](C)CO)C(=O)c2cc(NS(=O)(=O)c3cccs3)ccc2O1	·	·	0.0	·	·
COc1cc(/C=C2/SC(=S)N(CCC(=O)Nc3cccnc3)C2=O)cc(OC)c1OC	·	·	31.8	·	·
CN(C1CCCCC1)S(=O)(=O)c1ccc2c(c1)c(=O)c(C(=O)N1CCN(c3ccccc3)CC1)cn2C	9.2%	·	28.0	·	·
COCCNC(=O)c1ccc(-c2nc(CS(=O)(=O)c3ccccc3)c(C)o2)cc1	22.4µM*	·	16.5	·	·
N#Cc1ccc(NC(=O)c2ccc3c(c2)nnn3C2CCCC2)cc1	4.47µM*	·	-9.5	·	·
COc1cc(OC)c(OC)cc1CNCc1ccc2c(c1)OCO2	44.7µM*	9.9%	-12.0	?	17.4%
O=C1C(Cc2ccccc2)S/C(=N/N=C/c2ccco2)N1c1ccccc1 (centres undefined)	?	0.262µM*	37.0	-2.9%	8.0%
COc1cc(C2c3c(-c4ccccc4O)n[nH]c3C(=O)N2Cc2ccco2)cc(OC)c1OC (centres undefined)	-9.9%	7.38µM*	-4.2	-4.1%	11.7µM*
O=[N+]([O-])c1ccc(N2CCN(Cc3ccc4c(c3)OCO4)CC2)nc1	2.3%	?	12.4	-5.0%	0.0%
COC(=O)[C@@]12OC[C@]34[C@H]([C@@H](O)[C@@H]1O)[C@@]1(C)C(=O)C(O[C@@H]5OC(CO)[C@@H](O)[C@@H](O)[C@@H]5O)=C[C@@H](C)[C@@H]1C[C@H]3OC(=O)[C@H](OC(=O)/C=C(\C)C(C)(C)OC(C)=O)[C@@H]24 (some centres undefined)	?	4.65µM*	·	·	2.62µM*
SMILES	Sm TGR block	Pf growth 96h	HCMV inh	FBPA Giardia inh	Pf growth 48h
COc1ccccc1N(Cc1ccccc1)S(=O)(=O)c1cccc(C(=O)N2CCCCC2)c1	·	·	-19.1	·	·
Cc1cccc(N(C(=O)Cn2nnc3ccccc32)C(C(=O)NC(C)(C)C)c2ccsc2)c1 (centres undefined)	-24.5%	3.29µM*	?	-1.3%	10.4µM*
COc1ccc(OCCCCn2c(-c3ccc(Cl)cc3)nc3ccccc3c2=O)cc1	-11.2%	·	0.1	·	·
Cc1oc(-c2ccc(C(=O)NCCN(C)C)cc2)nc1CS(=O)(=O)c1ccccc1	-2.3%	·	-69.6*	·	·
CC(C)N(Cc1cn(C)nc1-c1cccc(Cl)c1)CC1CCC(=O)N1 (centres undefined)	30.6%	?	-12.7	1.6%	-29.1%
N#Cc1ccc(C(=O)N2CCCCC2c2cc(C(=O)Nc3ccccc3Cl)no2)cc1 (centres undefined)	·	·	-9.3	·	·
COc1ccc(C(c2c(C)[nH]n(-c3ccccc3)c2=O)c2c(C)[nH]n(-c3ccccc3)c2=O)cc1OC	1.4%	?	-11.1	?	7.0%
